Assay [1] relates to MDA-MB-231. Briefly: cell viability relative to vehicle unstimulated control (fraction); higher = more viable cells. Conditions: pre-treatment time: 18 h then 24 h IFNg/TNF.
In assay [2] the test system is MDA-MB-231. Briefly: kynurenine production, fold change vs DMSO IFNg/TNF control; higher = more kynurenine produced (less inhibition). The settings on record: pre-treatment time: 18 h then 24 h IFNg/TNF. The method in brief: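 Fold change over cytokine-stimulated vehicle wells on the same plate is the measure used for kynurenine production, averaged across duplicate plates in the first screening round. MDA-MB-231 cells, seeded 24 h beforehand at 7 × 10^4/well in 96-well plates, were pre-treated 18 h with each natural product in 0.1% DMSO and stimulated 24 h at 37°C with IFNγ (1 U/ml) and TNF (6.25 ng/ml). Supernatants were read at 492 nm following trichloroacetic acid and p-dimethylaminobenzaldehyde treatment, against 0–100 μM standards.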

± gives the standard deviation of the averaged measurements.
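For cell viability relative to vehicle unstimulated control in this document: viability of the cells left after supernatant collection, read with Deep Blue dye added for 4 h, as absorbance at 570 nm minus 600 nm.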

Turning to `COc1c2cc3c(c1OC)CCN(C)[C@@H]3Cc1ccc(cc1)Oc1cc3c(c(OC)c1OC)CCN(C)[C@@H]3Cc1ccc(cc1)O2` [Cycleanine] (compound dose: 10 uM), the cell viability in the assay with MDA-MB-231 [1] was 0.118 ± 0.0024. In the assay with MDA-MB-231 [2], the kynurenine production came to 0.198 ± 0.023.

For the molecule `CC(=O)O[C@@H]1C[C@H](O)[C@@]23CO[C@@H](O)[C@]1(C)[C@@H]2C[C@@H](O)[C@]1(C)[C@@H]3C(=O)[C@H](OC(C)=O)[C@@]2(C)[C@H](c3ccoc3)C[C@H]3O[C@]321` [Toosendanin] (compound dose: 10 uM), the cell viability in the assay with MDA-MB-231 [1] turned out to be 0.858 ± 0.056. The kynurenine production in the assay on MDA-MB-231 [2] stood at 0.206 ± 0.03.

As to `C=C1C(=O)O[C@@H]2C[C@@]3(C)CCC[C@H](C)C3=C[C@H]12` [Alantolactone] (compound dose: 10 uM), the cell viability in the assay with MDA-MB-231 [1] was 0.909 ± 0.023. For the same molecule, the kynurenine production with MDA-MB-231 [2] came out at 0.0823 ± 0.017.

For `COC(=O)C1=CO[C@@H](O[C@@H]2O[C@H](CO)[C@@H](O)[C@H](O)[C@H]2O)[C@@H]2[C@@]3(C)O[C@H]3[C@@H](O)[C@]12O` [Sesamoside] (compound dose: 10 uM), in the assay on MDA-MB-231 [1], the cell viability amounted to 0.9746 ± 0.0057. Further, the kynurenine production in the assay with MDA-MB-231 [2] came to 0.928 ± 0.12.

For the molecule `CC(=O)OC[C@H]1O[C@@H](OC[C@H]2O[C@@H](OC(=O)[C@]34CCC(C)(C)C[C@H]3C3=CC[C@@H]5[C@@]6(C)CC[C@H](O[C@@H]7OC[C@H](O)[C@H](O)[C@H]7O[C@@H]7O[C@H](CO)[C@@H](O)[C@H](O)[C@H]7O)C(C)(C)[C@@H]6CC[C@@]5(C)[C@]3(C)CC4)[C@H](O)[C@@H](O)[C@@H]2O)[C@H](O)[C@@H](O)[C@@H]1O[C@@H]1O[C@@H](C)[C@H](O)[C@@H](O)[C@H]1O` [Acanthopanaxoside B] (compound dose: 10 uM), the cell viability in the assay on MDA-MB-231 [1] was determined as 1.095 ± 0.0013. Also, the kynurenine production in the assay with MDA-MB-231 [2] is 1.01 ± 0.17.

Take `CC1(C)CC[C@]2(C(=O)O[C@@H]3O[C@H](CO[C@@H]4O[C@H](CO)[C@@H](O)[C@H](O)[C@H]4O)[C@@H](O)[C@H](O)[C@H]3O)CC[C@]3(C)C(=CC[C@@H]4[C@@]5(C)CC[C@H](O[C@@H]6OC[C@H](O)[C@H](O)[C@H]6O)[C@@](C)(CO)[C@@H]5CC[C@]43C)[C@@H]2C1` [Asperosaponin VI] (compound dose: 10 uM): the cell viability in the assay with MDA-MB-231 [1] came out at 0.9877 ± 0.0023. The kynurenine production in the assay on MDA-MB-231 [2] was 0.748 ± 0.087.

Regarding `CC1(C)C(O[C@@H]2OC[C@@H](O)[C@H](O)[C@H]2O)CC[C@]23CC24CC[C@]2(C)[C@@H]([C@@]5(C)CC[C@@H](C(C)(C)O)O5)[C@H](O)C[C@@]2(C)C4C[C@@H](O[C@@H]2O[C@H](CO)[C@@H](O)[C@H](O)[C@H]2O)C13` (some centres undefined) [Astragaloside IV] (compound dose: 10 uM), in the assay with MDA-MB-231 [1], the cell viability is 1.05 ± 0.022. For the same molecule, in the assay on MDA-MB-231 [2], the kynurenine production came to 0.878 ± 0.068.
